PubChem BioAssay (NCI)
The panel holds about 79,000 compounds, 15% with a hit somewhere; the sample as a whole holds those more often. Unmarked numbers belong to inactive results. Calls of active or inactive are those of the source. Cut-off read from the data, not from the text of the source: active = growth inhibition above about 70%; inactive = the rest.

Legend:
[1] = NCI Yeast Anticancer Drug Screen. Data for the rad52 strain (AID 147);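 note: 0% = growth of vehicle-treated control cultures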; conditions: S. cerevisiae rad52 mutant growth inhibition, active compounds read high
Method in brief: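 Growth of repair-deficient yeast cells was compared between compound-treated and vehicle-treated cultures to give percent inhibition.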

[2] = NCI Yeast Anticancer Drug Screen. Data for the rad50EPP+ strain (AID 151);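 note: 0% = growth of vehicle-treated control cultures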; conditions: S. cerevisiae rad50 mutant strain, active compounds read high
Method in brief: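 Measured: growth inhibition of rad50EPP+ yeast. Reference: vehicle-treated controls. Screen uses strains with defined genetic alterations in DNA damage repair or cell cycle control.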

[3] = NCI Yeast Anticancer Drug Screen. Data for the mgt1 strain (AID 153); conditions: S. cerevisiae mgt1 mutant growth inhibition, active compounds read high
Method in brief: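 Compounds were applied to mgt1 mutant yeast, and growth was then compared against vehicle-treated control cultures to give percent inhibition.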

[4] = NCI Yeast Anticancer Drug Screen. Data for the rad50 strain (AID 155);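 note: 0% = growth of vehicle-only cultures of the same strain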; conditions: S. cerevisiae rad50 strain growth inhibition, active compounds read high
Method in brief: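 Cells are treated with compound, grown, and their growth is then scored against vehicle-only cultures of the same repair-deficient yeast strain.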

[5] = NCI Yeast Anticancer Drug Screen. Data for the mec2-1 strain (AID 157); conditions: S. cerevisiae mec2-1 strain, active compounds read high
Method in brief: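 Compounds were applied to mec2-1 yeast cells. Their growth was then compared with that of vehicle-treated cultures to give growth inhibition.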

[6] = NCI Yeast Anticancer Drug Screen. Data for the rad14 strain (AID 159);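 note: 0% = growth of vehicle-treated control cultures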; conditions: S. cerevisiae rad14 strain growth inhibition, active compounds read high
Method in brief: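 Readout: yeast growth inhibition, referenced to vehicle-only cultures. Strain bears a defined alteration in DNA damage repair.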

[7] = NCI Yeast Anticancer Drug Screen. Data for the sgs1 mgt1 strain (AID 161);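 note: 0% = growth of cultures given vehicle only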; conditions: S. cerevisiae sgs1 mgt1 strain, active compounds read high
Method in brief: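 Yeast cells carrying a defined DNA-repair defect were exposed to test compounds. Growth inhibition was measured relative to vehicle-treated controls.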

[8] = NCI Yeast Anticancer Drug Screen. Data for the CLN2oe strain (AID 163);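 note: 0% = growth of vehicle-only control cultures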; conditions: S. cerevisiae CLN2oe strain, active compounds read high
Method in brief: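 Cells of an engineered yeast line with disturbed cell-cycle regulation are treated with compound. Inhibition of growth is then calculated relative to the vehicle-treated reference.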

[9] = NCI Yeast Anticancer Drug Screen. Data for the cln2 rad14 strain (AID 165);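 note: 0% = growth equal to vehicle treated cultures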; conditions: S. cerevisiae cln2 rad14 strain, active compounds read high
Method in brief: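 Strain: cln2 rad14 yeast, altered in cell cycle control and DNA damage repair. Read-out: growth inhibition vs vehicle.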

[10] = NCI Yeast Anticancer Drug Screen. Data for the bub3 strain (AID 167); conditions: S. cerevisiae bub3 mutant strain, active compounds read high
Method in brief: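 Part of a panel of yeast mutants defective in DNA damage repair or cell cycle regulation. Each strain is grown with compound, and inhibition is calculated relative to solvent-treated cultures.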

[11] = NCI Yeast Anticancer Drug Screen. Data for the mlh1 strain (AID 171);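 note: 0% = growth of vehicle-treated control cultures of the same strain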; conditions: S. cerevisiae mlh1 strain growth inhibition, active compounds read high
Method in brief: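 Test agents were incubated with yeast bearing a defined DNA damage repair or cell cycle control alteration; values are growth inhibition normalised to vehicle-treated cultures.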

[12] = NCI Yeast Anticancer Drug Screen. Data for the sgs1 strain (AID 173);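 note: 0% = growth of vehicle-only control cultures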; conditions: S. cerevisiae sgs1 mutant, active compounds read high
Method in brief: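 Strain with an altered DNA repair or cell cycle pathway exposed to compound. Growth then measured. Value = inhibition versus vehicle control.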

[13] = NCI Yeast Anticancer Drug Screen. Data for the mlh1 rad18 strain (AID 175); conditions: S. cerevisiae mlh1 rad18 strain growth inhibition, active compounds read high
Method in brief: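 A repair-deficient yeast strain is exposed to test compound, and growth is scored relative to vehicle-treated controls.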

[14] = NCI Yeast Anticancer Drug Screen. Data for the rad18 strain (AID 177); conditions: S. cerevisiae rad18 mutant growth inhibition, active compounds read high
Method in brief: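 DNA-repair-defective yeast; compound treatment; growth inhibition scored against vehicle.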

[15] = at 5.0 µM (retest, dose inferred, filed as 0.5)
[16] = at 50.0 µM (retest, dose inferred, filed as 5.0)

CCC(C)COC(=O)Nc1cccc(Cl)c1 (stereo not drawn)
growth inhibition ([1]; at 1.2 µM): 5%
growth inhibition ([1]; at 3.7 µM): 6%
growth inhibition ([1]; at 11.0 µM): 11%
growth inhibition ([1]; at 33.0 µM): 59%
growth inhibition ([1]; at 100.0 µM): 91% (active)
growth inhibition ([2]; at 1.2 µM): 6%
growth inhibition ([2]; at 3.7 µM): 15%
growth inhibition ([2]; at 11.0 µM): 39%
growth inhibition ([2]; at 33.0 µM): 61%
growth inhibition ([2]; at 100.0 µM): 72% (active)
growth inhibition ([3]; at 1.2 µM): -7%
growth inhibition ([3]; at 3.7 µM): 0%
growth inhibition ([3]; at 11.0 µM): -8%
growth inhibition ([3]; at 33.0 µM): 29%
growth inhibition ([3]; at 100.0 µM): 99% (active)
growth inhibition ([4]; at 1.2 µM): 9%
growth inhibition ([4]; at 3.7 µM): 22%
growth inhibition [4, 15]: -7%
growth inhibition ([4]; at 11.0 µM): 25%
growth inhibition ([4]; at 33.0 µM): 68%
growth inhibition [4, 16]: 54%
growth inhibition ([4]; at 50.0 µM): 98.9% (active)
growth inhibition ([4]; at 100.0 µM): 99% (active)
growth inhibition ([5]; at 1.2 µM): -5%
growth inhibition ([5]; at 3.7 µM): -10%
growth inhibition [5, 15]: -1%
growth inhibition ([5]; at 11.0 µM): -34%
growth inhibition ([5]; at 33.0 µM): -1%
growth inhibition [5, 16]: 32%
growth inhibition ([5]; at 50.0 µM): 98.1% (active)
growth inhibition ([5]; at 100.0 µM): 98% (active)
growth inhibition ([6]; at 1.2 µM): 3%
growth inhibition ([6]; at 3.7 µM): 2%
growth inhibition ([6]; at 11.0 µM): 2%
growth inhibition ([6]; at 33.0 µM): 34%
growth inhibition ([6]; at 100.0 µM): 99% (active)
growth inhibition [7, 15]: -4%
growth inhibition [7, 16]: 53%
growth inhibition ([7]; at 50.0 µM): 98.8% (active)
growth inhibition ([8]; at 1.2 µM): 0%
growth inhibition ([8]; at 3.7 µM): 1%
growth inhibition ([8]; at 11.0 µM): -7%
growth inhibition ([8]; at 33.0 µM): 4%
growth inhibition ([8]; at 100.0 µM): 99% (active)
growth inhibition [9, 15]: -24%
growth inhibition [9, 16]: 1%
growth inhibition ([9]; at 50.0 µM): 97.5% (active)
growth inhibition ([10]; at 1.2 µM): -2%
growth inhibition ([10]; at 3.7 µM): -4%
growth inhibition [10, 15]: -14%
growth inhibition ([10]; at 11.0 µM): 12%
growth inhibition ([10]; at 33.0 µM): 27%
growth inhibition [10, 16]: 25%
growth inhibition ([10]; at 50.0 µM): 98.6% (active)
growth inhibition ([10]; at 100.0 µM): 99% (active)
growth inhibition ([11]; at 1.2 µM): -6%
growth inhibition ([11]; at 3.7 µM): -5%
growth inhibition ([11]; at 11.0 µM): -7%
growth inhibition ([11]; at 33.0 µM): 57%
growth inhibition ([11]; at 100.0 µM): 99% (active)
growth inhibition ([12]; at 1.2 µM): 0%
growth inhibition ([12]; at 3.7 µM): 2%
growth inhibition ([12]; at 11.0 µM): 7%
growth inhibition ([12]; at 33.0 µM): 87% (active)
growth inhibition ([12]; at 100.0 µM): 99% (active)
growth inhibition [13, 15]: -9%
growth inhibition [13, 16]: 69%
growth inhibition ([13]; at 50.0 µM): 97.5% (active)
growth inhibition ([14]; at 1.2 µM): 4%
growth inhibition ([14]; at 3.7 µM): 5%
growth inhibition ([14]; at 11.0 µM): 1%
growth inhibition ([14]; at 33.0 µM): 27%
growth inhibition ([14]; at 100.0 µM): 98% (active)
